From ChEMBL document CHEMBL1961873, “Compounds: GSK PKIS; Assays: Nanosyn kinase panel” (2012)

How the values were obtained:
[1] = test system: Proto-oncogene tyrosine-protein kinase receptor Ret (Homo sapiens), P07949 [Y791F]; settings: at 1 µM
[2] = target: Macrophage-stimulating protein receptor (Homo sapiens) (UniProt Q04912); settings: at 0.1 µM
[3] = target: Macrophage-stimulating protein receptor (Homo sapiens) (UniProt Q04912); settings: at 1 µM
[4] = target: Proto-oncogene tyrosine-protein kinase ROS (Homo sapiens) (UniProt P08922); settings: at 0.1 µM
[5] = target: Proto-oncogene tyrosine-protein kinase ROS (Homo sapiens) (UniProt P08922); settings: at 1 µM
[6] = target: Proto-oncogene tyrosine-protein kinase Src (Homo sapiens) (UniProt P12931); settings: at 0.1 µM
Chain of Proto-oncogene tyrosine-protein kinase Src (Homo sapiens) (P12931 2-536 limits assumed): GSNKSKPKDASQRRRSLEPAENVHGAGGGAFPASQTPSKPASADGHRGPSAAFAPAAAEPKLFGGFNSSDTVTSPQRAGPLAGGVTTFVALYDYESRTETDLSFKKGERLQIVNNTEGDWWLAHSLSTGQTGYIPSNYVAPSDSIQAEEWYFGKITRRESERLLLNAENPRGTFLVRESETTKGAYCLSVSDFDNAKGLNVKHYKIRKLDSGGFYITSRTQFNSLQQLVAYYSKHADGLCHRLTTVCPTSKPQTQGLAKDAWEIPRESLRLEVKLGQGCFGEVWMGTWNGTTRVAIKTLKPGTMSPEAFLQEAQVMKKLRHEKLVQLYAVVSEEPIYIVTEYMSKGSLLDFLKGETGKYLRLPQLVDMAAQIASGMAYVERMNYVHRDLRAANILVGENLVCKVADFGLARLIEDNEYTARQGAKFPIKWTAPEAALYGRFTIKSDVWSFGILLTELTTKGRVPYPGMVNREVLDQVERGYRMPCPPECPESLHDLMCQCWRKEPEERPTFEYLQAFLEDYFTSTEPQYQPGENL

[7] = target: Proto-oncogene tyrosine-protein kinase Src (Homo sapiens) (UniProt P12931); settings: at 1 µM
[8] = target: Tyrosine-protein kinase Srms (Homo sapiens) (UniProt Q9H3Y6); settings: at 0.1 µM
[9] = target: Tyrosine-protein kinase Srms (Homo sapiens) (UniProt Q9H3Y6); settings: at 1 µM
[10] = target: Tyrosine-protein kinase SYK (Homo sapiens) (UniProt P43405); settings: at 0.1 µM
[11] = target: Tyrosine-protein kinase SYK (Homo sapiens) (UniProt P43405); settings: at 1 µM
[12] = target: T1, Tyrosine-protein kinase Tec (Homo sapiens) (UniProt P42680); settings: at 0.1 µM
T1 sequence (whole entry): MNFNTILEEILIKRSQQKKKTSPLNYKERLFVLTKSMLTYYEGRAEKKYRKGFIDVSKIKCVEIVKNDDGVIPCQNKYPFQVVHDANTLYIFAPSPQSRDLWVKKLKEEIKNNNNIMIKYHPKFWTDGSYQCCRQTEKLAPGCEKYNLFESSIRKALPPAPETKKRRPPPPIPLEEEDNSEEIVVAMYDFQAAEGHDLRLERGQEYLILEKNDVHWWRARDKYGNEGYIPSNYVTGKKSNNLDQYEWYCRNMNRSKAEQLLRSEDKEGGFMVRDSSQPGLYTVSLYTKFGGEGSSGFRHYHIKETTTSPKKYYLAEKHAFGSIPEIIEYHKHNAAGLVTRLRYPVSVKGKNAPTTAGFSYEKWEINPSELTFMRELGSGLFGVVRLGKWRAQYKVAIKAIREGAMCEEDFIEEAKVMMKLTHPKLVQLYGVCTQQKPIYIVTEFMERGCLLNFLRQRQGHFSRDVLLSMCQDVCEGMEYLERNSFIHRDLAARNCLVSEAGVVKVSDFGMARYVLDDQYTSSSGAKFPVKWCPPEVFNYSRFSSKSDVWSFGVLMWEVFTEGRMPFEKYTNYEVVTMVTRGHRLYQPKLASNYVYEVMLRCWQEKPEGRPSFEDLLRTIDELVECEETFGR

[13] = target: T1, Tyrosine-protein kinase Tec (Homo sapiens); settings: at 1 µM
[14] = target: Angiopoietin-1 receptor (Homo sapiens) (UniProt Q02763); settings: at 0.1 µM
[15] = target: Angiopoietin-1 receptor (Homo sapiens) (UniProt Q02763); settings: at 1 µM
[16] = target: T2, Non-receptor tyrosine-protein kinase TNK1 (Homo sapiens) (UniProt Q13470); settings: at 0.1 µM
T2 sequence (whole entry): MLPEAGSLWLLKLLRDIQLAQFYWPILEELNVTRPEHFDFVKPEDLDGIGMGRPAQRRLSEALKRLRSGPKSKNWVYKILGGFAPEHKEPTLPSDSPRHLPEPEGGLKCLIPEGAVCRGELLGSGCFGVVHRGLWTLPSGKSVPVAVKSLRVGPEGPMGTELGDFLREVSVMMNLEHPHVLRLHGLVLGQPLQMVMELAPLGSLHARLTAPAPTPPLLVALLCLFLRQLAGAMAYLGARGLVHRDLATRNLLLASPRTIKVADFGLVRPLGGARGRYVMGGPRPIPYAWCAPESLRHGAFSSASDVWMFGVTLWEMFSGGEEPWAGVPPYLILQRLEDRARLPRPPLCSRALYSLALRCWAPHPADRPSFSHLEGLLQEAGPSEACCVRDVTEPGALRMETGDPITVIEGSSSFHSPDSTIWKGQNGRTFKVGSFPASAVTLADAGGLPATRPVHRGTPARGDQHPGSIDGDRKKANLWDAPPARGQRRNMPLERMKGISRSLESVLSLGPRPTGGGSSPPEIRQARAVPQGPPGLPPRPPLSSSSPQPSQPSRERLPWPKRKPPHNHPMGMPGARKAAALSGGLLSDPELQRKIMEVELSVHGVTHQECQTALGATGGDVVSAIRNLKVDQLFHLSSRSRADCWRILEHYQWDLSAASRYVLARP

[17] = target: T2, Non-receptor tyrosine-protein kinase TNK1 (Homo sapiens); settings: at 1 µM
[18] = target: Activated CDC42 kinase 1 (Homo sapiens) (UniProt Q07912); settings: at 0.1 µM
Chain of Activated CDC42 kinase 1 (Homo sapiens) (Q07912 whole entry, looked up): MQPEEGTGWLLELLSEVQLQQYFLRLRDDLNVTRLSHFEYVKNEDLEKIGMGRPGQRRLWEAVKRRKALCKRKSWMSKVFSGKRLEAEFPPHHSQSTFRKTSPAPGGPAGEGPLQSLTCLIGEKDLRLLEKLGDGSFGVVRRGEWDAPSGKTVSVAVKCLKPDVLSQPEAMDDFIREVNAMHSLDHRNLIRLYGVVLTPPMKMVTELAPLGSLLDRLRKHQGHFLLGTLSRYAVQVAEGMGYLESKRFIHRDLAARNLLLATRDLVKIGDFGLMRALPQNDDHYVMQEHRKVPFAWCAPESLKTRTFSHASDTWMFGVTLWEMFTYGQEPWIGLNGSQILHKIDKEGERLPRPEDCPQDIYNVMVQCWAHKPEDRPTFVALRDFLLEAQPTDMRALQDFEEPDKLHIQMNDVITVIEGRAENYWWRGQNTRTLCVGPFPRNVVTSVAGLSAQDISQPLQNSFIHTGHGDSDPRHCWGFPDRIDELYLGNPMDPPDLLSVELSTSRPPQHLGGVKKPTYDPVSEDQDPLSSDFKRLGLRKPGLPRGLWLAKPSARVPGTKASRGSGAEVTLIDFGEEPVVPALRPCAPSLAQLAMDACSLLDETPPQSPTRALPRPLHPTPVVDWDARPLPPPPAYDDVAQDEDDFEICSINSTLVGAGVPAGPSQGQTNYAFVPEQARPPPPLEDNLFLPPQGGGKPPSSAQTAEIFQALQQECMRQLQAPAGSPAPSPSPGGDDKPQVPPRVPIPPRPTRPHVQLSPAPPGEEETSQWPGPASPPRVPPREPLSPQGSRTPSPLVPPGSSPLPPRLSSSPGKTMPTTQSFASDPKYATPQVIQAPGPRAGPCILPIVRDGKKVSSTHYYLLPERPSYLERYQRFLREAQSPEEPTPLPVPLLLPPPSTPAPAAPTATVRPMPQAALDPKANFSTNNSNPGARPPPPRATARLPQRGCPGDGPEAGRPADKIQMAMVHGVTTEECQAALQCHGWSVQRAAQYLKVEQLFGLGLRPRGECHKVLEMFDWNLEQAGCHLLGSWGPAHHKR

[19] = target: Activated CDC42 kinase 1 (Homo sapiens) (UniProt Q07912); settings: at 1 µM
[20] = target: High affinity nerve growth factor receptor (Homo sapiens) (UniProt P04629); settings: at 0.1 µM;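 note: each value is a mean of replicate percent inhibition readings against TRKA kinase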
Chain of High affinity nerve growth factor receptor (Homo sapiens) (P04629 33-796 limits assumed): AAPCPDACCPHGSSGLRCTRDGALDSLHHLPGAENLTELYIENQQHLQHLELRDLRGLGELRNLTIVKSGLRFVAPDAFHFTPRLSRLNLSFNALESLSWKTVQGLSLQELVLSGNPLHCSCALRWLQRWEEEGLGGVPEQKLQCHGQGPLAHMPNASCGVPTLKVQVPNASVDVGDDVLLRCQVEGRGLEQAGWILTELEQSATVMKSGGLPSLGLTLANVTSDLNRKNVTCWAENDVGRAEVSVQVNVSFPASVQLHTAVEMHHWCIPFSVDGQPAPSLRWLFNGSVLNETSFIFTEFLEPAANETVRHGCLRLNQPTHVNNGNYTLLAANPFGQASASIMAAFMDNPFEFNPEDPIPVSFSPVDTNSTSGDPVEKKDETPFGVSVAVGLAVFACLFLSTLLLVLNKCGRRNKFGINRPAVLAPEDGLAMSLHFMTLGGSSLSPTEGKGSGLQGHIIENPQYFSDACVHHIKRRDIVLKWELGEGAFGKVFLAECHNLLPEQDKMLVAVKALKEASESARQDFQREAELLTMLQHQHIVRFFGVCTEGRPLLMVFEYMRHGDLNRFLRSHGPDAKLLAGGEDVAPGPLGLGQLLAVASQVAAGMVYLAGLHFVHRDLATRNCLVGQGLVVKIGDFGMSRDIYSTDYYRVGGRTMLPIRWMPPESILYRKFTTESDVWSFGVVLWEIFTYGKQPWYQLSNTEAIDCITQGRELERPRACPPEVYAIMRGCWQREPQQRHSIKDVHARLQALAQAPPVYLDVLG

Chain of Proto-oncogene tyrosine-protein kinase receptor Ret (Homo sapiens), P07949 [Y791F] (P07949 whole entry Y791F): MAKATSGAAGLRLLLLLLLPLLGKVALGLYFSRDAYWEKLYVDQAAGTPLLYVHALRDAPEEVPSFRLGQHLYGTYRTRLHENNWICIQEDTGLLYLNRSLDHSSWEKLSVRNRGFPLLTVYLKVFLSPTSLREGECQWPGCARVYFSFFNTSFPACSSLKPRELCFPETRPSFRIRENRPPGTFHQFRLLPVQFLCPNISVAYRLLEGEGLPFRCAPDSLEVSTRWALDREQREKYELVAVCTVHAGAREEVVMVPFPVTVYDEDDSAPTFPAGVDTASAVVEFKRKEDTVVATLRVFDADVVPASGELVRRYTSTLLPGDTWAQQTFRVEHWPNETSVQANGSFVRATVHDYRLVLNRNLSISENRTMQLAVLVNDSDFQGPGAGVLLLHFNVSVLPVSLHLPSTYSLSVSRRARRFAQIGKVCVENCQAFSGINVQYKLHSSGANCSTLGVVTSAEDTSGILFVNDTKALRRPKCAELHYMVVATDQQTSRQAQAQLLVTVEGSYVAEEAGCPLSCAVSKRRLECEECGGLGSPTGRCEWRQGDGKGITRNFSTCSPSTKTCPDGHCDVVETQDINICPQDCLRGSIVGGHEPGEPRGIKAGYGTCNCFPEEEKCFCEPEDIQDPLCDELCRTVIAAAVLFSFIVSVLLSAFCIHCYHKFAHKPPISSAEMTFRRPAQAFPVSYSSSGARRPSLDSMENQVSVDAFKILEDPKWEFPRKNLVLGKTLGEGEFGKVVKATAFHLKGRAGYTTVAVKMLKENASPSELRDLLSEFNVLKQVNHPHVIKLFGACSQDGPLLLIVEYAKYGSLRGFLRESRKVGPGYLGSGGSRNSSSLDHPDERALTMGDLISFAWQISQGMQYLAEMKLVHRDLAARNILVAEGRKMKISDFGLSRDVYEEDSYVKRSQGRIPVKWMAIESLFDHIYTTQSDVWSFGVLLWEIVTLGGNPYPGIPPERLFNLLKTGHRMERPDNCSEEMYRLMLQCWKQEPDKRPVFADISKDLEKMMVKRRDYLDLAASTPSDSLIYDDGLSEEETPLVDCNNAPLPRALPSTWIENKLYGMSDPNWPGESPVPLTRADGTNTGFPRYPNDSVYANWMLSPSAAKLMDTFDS
Chain of Macrophage-stimulating protein receptor (Homo sapiens) (Q04912 25-304 limits assumed): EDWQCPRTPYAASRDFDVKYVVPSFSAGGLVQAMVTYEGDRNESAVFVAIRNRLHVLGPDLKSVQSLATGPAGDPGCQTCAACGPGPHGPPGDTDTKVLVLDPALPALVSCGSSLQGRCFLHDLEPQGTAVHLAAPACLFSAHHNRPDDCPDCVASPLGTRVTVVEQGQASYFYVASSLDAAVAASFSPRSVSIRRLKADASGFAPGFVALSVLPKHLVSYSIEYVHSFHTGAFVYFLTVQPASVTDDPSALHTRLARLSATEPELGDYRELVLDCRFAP
Chain of Macrophage-stimulating protein receptor (Homo sapiens) (Q04912 310-1400 limits assumed): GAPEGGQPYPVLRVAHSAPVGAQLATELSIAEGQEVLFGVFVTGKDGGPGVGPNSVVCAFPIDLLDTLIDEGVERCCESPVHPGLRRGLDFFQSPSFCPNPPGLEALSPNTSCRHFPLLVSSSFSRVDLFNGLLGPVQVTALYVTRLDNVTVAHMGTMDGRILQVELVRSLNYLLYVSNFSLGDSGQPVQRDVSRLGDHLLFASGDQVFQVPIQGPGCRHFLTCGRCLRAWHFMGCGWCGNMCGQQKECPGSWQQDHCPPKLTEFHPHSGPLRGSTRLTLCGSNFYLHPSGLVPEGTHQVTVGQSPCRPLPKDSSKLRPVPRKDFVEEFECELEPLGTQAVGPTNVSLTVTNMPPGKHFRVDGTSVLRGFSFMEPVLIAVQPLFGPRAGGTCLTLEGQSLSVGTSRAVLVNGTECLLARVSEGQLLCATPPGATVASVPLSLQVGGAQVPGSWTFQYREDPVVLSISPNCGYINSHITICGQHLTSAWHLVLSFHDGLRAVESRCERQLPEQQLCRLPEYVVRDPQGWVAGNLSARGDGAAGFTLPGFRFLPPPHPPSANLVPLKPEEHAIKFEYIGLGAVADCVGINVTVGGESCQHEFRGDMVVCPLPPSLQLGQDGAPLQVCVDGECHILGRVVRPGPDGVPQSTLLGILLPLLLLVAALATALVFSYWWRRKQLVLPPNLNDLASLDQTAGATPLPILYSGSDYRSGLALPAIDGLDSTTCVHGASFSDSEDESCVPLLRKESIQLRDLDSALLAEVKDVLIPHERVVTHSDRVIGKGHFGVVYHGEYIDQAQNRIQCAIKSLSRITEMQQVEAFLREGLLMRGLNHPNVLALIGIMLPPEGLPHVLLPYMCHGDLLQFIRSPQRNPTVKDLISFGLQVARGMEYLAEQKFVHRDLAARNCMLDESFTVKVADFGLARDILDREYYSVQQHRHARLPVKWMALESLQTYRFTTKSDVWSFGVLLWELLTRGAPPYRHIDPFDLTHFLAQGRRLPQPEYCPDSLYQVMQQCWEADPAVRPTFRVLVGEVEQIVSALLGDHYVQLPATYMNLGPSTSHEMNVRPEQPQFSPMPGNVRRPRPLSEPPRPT

| Structure (SMILES) | inhibition [1] [%] | inhibition [2] [%] | inhibition [3] [%] | inhibition [4] [%] | inhibition [5] [%] | inhibition [6] [%] | inhibition [7] [%] | inhibition [8] [%] | inhibition [9] [%] | inhibition [10] [%] | inhibition [11] [%] | inhibition [12] [%] | inhibition [13] [%] | inhibition [14] [%] | inhibition [15] [%] | inhibition [16] [%] | inhibition [17] [%] | inhibition [18] [%] | inhibition [19] [%] | inhibition [20] [%] |
| --- | --- | --- | --- | --- | --- | --- | --- | --- | --- | --- | --- | --- | --- | --- | --- | --- | --- | --- | --- | --- |
| COc1cc(Nc2ncc3c(C)nc(-c4cccc(Oc5ccccc5)c4)n3n2)cc(OC)c1OC | 12.9 | 2.03 | 2.13 | 13.1 | 14.7 | -4.09 | 21.7 | 0.72 | -0.11 | 0.87 | 0.13 | 2.22 | 5.31 | 1.33 | 3.09 | 4.56 | 23.8 | 0.46 | 1.9 | 2.69 |
| COc1cc(Nc2ncc3c(C)nc(-c4cccc(C(F)(F)F)c4)n3n2)cc(OC)c1OC | 31.8 | -0.28 | 6.04 | 6.64 | 10.5 | 22.6 | 74.4 | 1.58 | 0.29 | -1.19 | -2.22 | 3.55 | 16.9 | 2.15 | 6.29 | 15.2 | 48.8 | 0.75 | 3.69 | 2.69 |
| COc1cc2ncn(-c3cc(OCc4cccs4)c(C(N)=O)s3)c2cc1OC | 54.5 | 5.86 | 7.33 | 7.93 | 30.5 | 3.31 | 17.6 | 2.39 | 7.35 | 0.21 | 0.32 | -0.38 | 2.67 | 4.44 | 27.3 | 10.4 | 53.9 | 3.84 | 9.04 | -0.38 |
| CCS(=O)(=O)c1ccc(OC)c(Nc2ncc(-c3cccc(-c4ccccc4F)c3)o2)c1 | 51.1 | 2.4 | 5.56 | 14.2 | 54.9 | 12.6 | 74.5 | 8.12 | 30.3 | -3.99 | 1.23 | 2.94 | 12.7 | 3.06 | 19 | 14.1 | 61.8 | 1.02 | 7.85 | 6.39 |
| O=C1NC(=O)C(c2cccc(Cl)c2)=C1Nc1ccc(Cl)c(C(=O)O)c1 | 13.8 | 5.57 | 1.47 | 2 | 0.59 | 8.46 | 8.07 | 0.43 | 0.54 | 1.85 | -0.32 | 3.38 | 2.84 | 1.75 | 4.22 | 0.16 | 11 | 0.78 | 0.5 | 0.94 |
| Fc1ccc(-c2ncn(C3CCNCC3)c2-c2ccnc(Oc3ccc(Oc4ccccc4)cc3)n2)cc1 | 4.3 | 0.16 | 0.94 | 12.1 | 11 | 10.9 | 15.3 | -1.67 | -1.36 | 0.87 | 3.37 | 7.61 | 3.11 | 3.79 | 4.32 | 2.72 | 0.92 | 0.73 | 1.8 | 3.4 |
| O=C(Nc1n[nH]c2nc(-c3ccc(O)cc3)c(Br)cc12)C1CC1 | 36.3 | 2.95 | 6.19 | 5.89 | 11.1 | -2.92 | 20.3 | 2.23 | 17 | -6.1 | 0.18 | 6.51 | 14.4 | 5.98 | 26.2 | 4.45 | 20.4 | 1.69 | 3.9 | 4.06 |
| Cc1ccc(C(=O)NC2CCC2)cc1-c1ccc(C(=O)NCC2CC2)cc1 | 2.67 | 5.75 | 4.87 | 3.25 | 2.72 | 1.78 | 4.45 | -2.12 | -0.59 | -0.95 | 0.85 | 3.37 | 2.28 | 2.59 | 1.2 | -0.31 | -1.43 | 1.04 | 1.08 | -0.6 |
| COc1ccc2cc(-c3c(-c4ccncc4)nc(-c4ccc([S+](C)[O-])cc4C)n3C)ccc2c1 (stereo not given) | 28.3 | 3.56 | 4.22 | 2.09 | 6.31 | 2.64 | 3.54 | 1.97 | 6.78 | -0.12 | 0.6 | 0.44 | 0.84 | 76.9 | 82.2 | -3.02 | 12.5 | -0.21 | 0.9 | 0.64 |
| NS(=O)(=O)c1ccc(N/N=C2\C(=O)Nc3ccc(C(=O)NCCCn4ccnc4)cc32)cc1 | 59.8 | -0.93 | 7.24 | 9.73 | 13.2 | 9.31 | 27.1 | -1.71 | 1.02 | -1.95 | -1.66 | 3.92 | 10.5 | 2.3 | 5.99 | 6.1 | 16.5 | 0.41 | 3.98 | 2.34 |
| Clc1ccc(CNc2nccc(-c3cnn4ncccc34)n2)cc1 | 20.4 | -1.7 | 6.29 | 0.86 | 6.59 | 0.82 | 6.25 | 0.35 | -1.1 | 2.92 | 1.6 | 3.07 | 7.34 | 0.58 | 4.03 | 2.4 | 14.8 | 0.35 | 3.23 | 1.42 |
| COc1cc(C)c(N(C)C(=O)CN(C)C)cc1Nc1nc(Nc2cccc(F)c2C(N)=O)c2cc[nH]c2n1 | 0.99 | 5.06 | 8.44 | 15.3 | 51.2 | 3.62 | 5.62 | -0.25 | -1.33 | -0.33 | 1.76 | -0.85 | 1.07 | 0.26 | 2.24 | 1.97 | 6.22 | 0.62 | 0.64 | 1.62 |
| COc1cccc(/C=N/Nc2ncnc3c2cnn3-c2cccc(OC)c2)c1 | 6.96 | 0.75 | 4.77 | 5.15 | 8.27 | 7.02 | 17.5 | -1.15 | -3.63 | 2.69 | 0.04 | 4.1 | 4.79 | 5.3 | 4.37 | 0.36 | 3.79 | 1.06 | 3.32 | 1.54 |
